Reference: PubChem BioAssay (EPA / NIEHS)
Activity calls are given as the source filed them. The calls were made as follows: active = hit-call score of the fitted dose curve at least 0.9, where 1 is the maximum; inactive = score below 0.9.

Test system: not listed separately
Assay: ATG_PBREM_CIS: Attagene CIS-FACTORIAL HepG2 Assay for human Phenobarbital-responsive Enhancer Module (PBREM) (AID 2282955)
Details: HepG2 PBREM cis-reporter, Attagene multiplexed transcription; actives raise or lower the signal
How it was run: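 Endogenous transcription factors in human liver HepG2 cells drive a PBREM cis-element reporter, whose transcript level after 24 h treatment is quantified by RT-PCR with capillary electrophoresis; activity fitted in both directions against DMSO.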

Row | Structure (SMILES) | outcome | AC50
1 | CC(=O)OCCc1ccccc1 | inactive | 
2 | CC(=O)OC/C=C(/C)CCC=C(C)C | inactive | 
3 | O=S(=O)(O)c1ccc(N=Nc2c(O)ccc3ccccc23)cc1 | inactive | 
4 | N=C1C=CC(=C(c2ccc(N)cc2)c2ccc(N)cc2)C=C1 | inactive | 
5 | COc1cc(O)c(C(=O)c2ccccc2)cc1S(=O)(=O)O | inactive | 
6 | c1ccc2cnccc2c1 | inactive | 
7 | CC1(C)CCC[C@]2(C)[C@H]3CC(=O)O[C@]3(C)CC[C@@H]12 | inactive | 
8 | C=CC(=O)OCC(C)OCC(C)OCC(C)OC(=O)C=C (stereo unspecified) | inactive | 
9 | Nc1ccc(O)c([N+](=O)[O-])c1 | inactive | 
10 | O=C(O)c1cc(O)c2ccccc2c1O | inactive | 
11 | O=C(Oc1ccccc1)c1ccccc1C(=O)Oc1ccccc1 | inactive | 
12 | CC(=O)CCC1=C(C)CCCC1(C)C | inactive | 
13 | Oc1ccc(/C=C/c2cc(O)cc(O)c2)cc1 |  | 100 µM (active)
14 | CCCCNS(=O)(=O)c1ccc(C)cc1 | inactive | 
15 | Cc1c(C(=O)c2c[nH]n(C)c2=O)ccc(S(C)(=O)=O)c1C1=NOCC1 | inactive | 
16 | O=C(Cl)c1ccc(C(=O)Cl)cc1 | inactive | 
17 | O=C1CCCCCCCCCCC1 |  | 22.2 µM (active)
18 | CCC(=O)C1CC(C(C)C)CC=C1C (stereo unspecified) | inactive | 
19 | O=C(O)CCC(=O)O | inactive | 

Row | Structure (SMILES) | outcome | AC50
20 | CCCCCCCCCC(C)=O | inactive | 
21 | CCCCC(CC)COC(=O)/C=C/c1ccc(OC)cc1 (stereo unspecified) | inactive | 
22 | CCCC/C=C/C=C\C=O | inactive | 
23 | CC(CC=O)CC(C)(C)C (stereo unspecified) | inactive | 
24 | OCCCc1ccccc1 | inactive | 
25 | Nc1cccc(N)n1 | inactive | 
26 | C=C(C)C(=O)OCC(O)COc1ccc(C(C)(C)c2ccc(OCC(O)COC(=O)C(=C)C)cc2)cc1 (stereo unspecified) | inactive | 
27 | CCCCOC(=O)CCC(C)=O | inactive | 
28 | O=C(OCCc1ccccc1)c1ccccc1 | inactive | 
29 | Oc1ccc(-c2ccccc2)c(Cl)c1 | inactive | 
30 | CC(C)C(=O)OCCOc1ccccc1 | inactive | 
31 | O=C(O)CC(C(=O)O)S(=O)(=O)O (stereo unspecified) | inactive | 
32 | CC=C(C)C(C)=O | inactive | 
33 | CC1C(C)(C)C2=C(C(=O)CCC2)C1(C)C (stereo unspecified) | inactive | 
34 | CCCCC(C=O)CC (stereo unspecified) | inactive | 
35 | COC(=O)c1ccc(C(=O)OC)c(C(=O)OC)c1 | inactive | 
36 | CC1=CC(C)C(C=O)CC1 (stereo unspecified) | inactive | 
37 | COc1cc(C)ccc1O | inactive | 

Biological target: Paired box protein Pax-6 (Homo sapiens) (UniProt P26367)
Assay: ATG_Pax6_CIS: Attagene CIS-FACTORIAL HepG2 Assay for human Paired Box 6 (PAX6) (AID 2282956)
Details: HepG2 CIS-FACTORIAL PAX6 reporter transcription, RNA readout; actives raise or lower the signal
How it was run: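 Multiplexed cis-reporter HepG2 system; 24 h treatment; reporter mRNA read by RT-PCR/CE fluorescence; bidirectional fit vs DMSO.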

Sequence of Paired box protein Pax-6 (Homo sapiens) (P26367 whole entry, looked up): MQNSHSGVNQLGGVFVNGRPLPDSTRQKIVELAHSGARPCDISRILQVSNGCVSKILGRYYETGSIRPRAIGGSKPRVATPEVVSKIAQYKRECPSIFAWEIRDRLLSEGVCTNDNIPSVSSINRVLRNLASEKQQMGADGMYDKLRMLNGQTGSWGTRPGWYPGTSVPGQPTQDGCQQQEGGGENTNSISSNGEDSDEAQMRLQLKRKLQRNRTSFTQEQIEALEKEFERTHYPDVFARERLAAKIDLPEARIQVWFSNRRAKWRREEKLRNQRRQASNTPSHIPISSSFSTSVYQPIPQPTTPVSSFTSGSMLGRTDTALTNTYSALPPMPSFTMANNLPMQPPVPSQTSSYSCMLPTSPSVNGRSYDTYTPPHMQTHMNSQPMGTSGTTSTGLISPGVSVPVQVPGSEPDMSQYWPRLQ

Row | Structure (SMILES) | outcome | AC50
38 | CC(=O)OCCc1ccccc1 | inactive | 
39 | CC(=O)OC/C=C(/C)CCC=C(C)C | inactive | 
40 | O=S(=O)(O)c1ccc(N=Nc2c(O)ccc3ccccc23)cc1 | inactive | 
41 | N=C1C=CC(=C(c2ccc(N)cc2)c2ccc(N)cc2)C=C1 |  | 37.8 µM (active)
42 | COc1cc(O)c(C(=O)c2ccccc2)cc1S(=O)(=O)O | inactive | 
43 | c1ccc2cnccc2c1 | inactive | 
44 | CC1(C)CCC[C@]2(C)[C@H]3CC(=O)O[C@]3(C)CC[C@@H]12 | inactive | 
45 | C=CC(=O)OCC(C)OCC(C)OCC(C)OC(=O)C=C (stereo unspecified) |  | 64.5 µM (active)
46 | Nc1ccc(O)c([N+](=O)[O-])c1 | inactive | 
47 | O=C(O)c1cc(O)c2ccccc2c1O | inactive | 
48 | O=C(Oc1ccccc1)c1ccccc1C(=O)Oc1ccccc1 | inactive | 
49 | CC(=O)CCC1=C(C)CCCC1(C)C | inactive | 
50 | Oc1ccc(/C=C/c2cc(O)cc(O)c2)cc1 | inactive | 
51 | CCCCNS(=O)(=O)c1ccc(C)cc1 | inactive | 
52 | Cc1c(C(=O)c2c[nH]n(C)c2=O)ccc(S(C)(=O)=O)c1C1=NOCC1 | inactive | 
53 | O=C(Cl)c1ccc(C(=O)Cl)cc1 | inactive | 
54 | O=C1CCCCCCCCCCC1 | inactive | 
55 | CCC(=O)C1CC(C(C)C)CC=C1C (stereo unspecified) | inactive | 
56 | O=C(O)CCC(=O)O | inactive | 

Row | Structure (SMILES) | outcome | AC50
57 | CCCCCCCCCC(C)=O | inactive | 
58 | CCCCC(CC)COC(=O)/C=C/c1ccc(OC)cc1 (stereo unspecified) | inactive | 
59 | CCCC/C=C/C=C\C=O |  | 100 µM (active)
60 | CC(CC=O)CC(C)(C)C (stereo unspecified) | inactive | 
61 | OCCCc1ccccc1 | inactive | 
62 | Nc1cccc(N)n1 | inactive | 
63 | C=C(C)C(=O)OCC(O)COc1ccc(C(C)(C)c2ccc(OCC(O)COC(=O)C(=C)C)cc2)cc1 (stereo unspecified) |  | 42.2 µM (active)
64 | CCCCOC(=O)CCC(C)=O | inactive | 
65 | O=C(OCCc1ccccc1)c1ccccc1 | inactive | 
66 | Oc1ccc(-c2ccccc2)c(Cl)c1 | inactive | 
67 | CC(C)C(=O)OCCOc1ccccc1 | inactive | 
68 | O=C(O)CC(C(=O)O)S(=O)(=O)O (stereo unspecified) | inactive | 
69 | CC=C(C)C(C)=O | inactive | 
70 | CC1C(C)(C)C2=C(C(=O)CCC2)C1(C)C (stereo unspecified) | inactive | 
71 | CCCCC(C=O)CC (stereo unspecified) | inactive | 
72 | COC(=O)c1ccc(C(=O)OC)c(C(=O)OC)c1 | inactive | 
73 | CC1=CC(C)C(C=O)CC1 (stereo unspecified) | inactive | 
74 | COc1cc(C)ccc1O | inactive | 

Test system: not listed separately
Assay: ATG_PXRE_CIS: Attagene CIS-FACTORIAL HepG2 Assay for human Pregnane X Receptor Element (PXRE) (AID 2282957)
Details: HepG2 Attagene CIS-FACTORIAL PXRE reporter, mRNA; actives raise or lower the signal
How it was run: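 Transiently transfected HepG2 cells were dosed and incubated for 24 h. RNA was then isolated, DNase-treated, reverse-transcribed and reporter sequences amplified. Labeled, HpaI-digested fragments were quantified by capillary electrophoresis against DMSO.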

Row | Structure (SMILES) | outcome | AC50
75 | CC(=O)OCCc1ccccc1 | inactive | 
76 | CC(=O)OC/C=C(/C)CCC=C(C)C | inactive | 
77 | O=S(=O)(O)c1ccc(N=Nc2c(O)ccc3ccccc23)cc1 |  | 31.6 µM (active)
78 | N=C1C=CC(=C(c2ccc(N)cc2)c2ccc(N)cc2)C=C1 |  | 56.6 µM (active)
79 | COc1cc(O)c(C(=O)c2ccccc2)cc1S(=O)(=O)O | inactive | 
80 | c1ccc2cnccc2c1 |  | 27.6 µM (active)
81 | CC1(C)CCC[C@]2(C)[C@H]3CC(=O)O[C@]3(C)CC[C@@H]12 |  | 3.61 µM (active)
82 | C=CC(=O)OCC(C)OCC(C)OCC(C)OC(=O)C=C (stereo unspecified) |  | 2.25 µM (active)
83 | Nc1ccc(O)c([N+](=O)[O-])c1 | inactive | 
84 | O=C(O)c1cc(O)c2ccccc2c1O |  | 0.944 µM (active)
85 | O=C(Oc1ccccc1)c1ccccc1C(=O)Oc1ccccc1 |  | 24.6 µM (active)
86 | CC(=O)CCC1=C(C)CCCC1(C)C |  | 4.36 µM (active)
87 | Oc1ccc(/C=C/c2cc(O)cc(O)c2)cc1 | inactive | 
88 | CCCCNS(=O)(=O)c1ccc(C)cc1 |  | 27.5 µM (active)
89 | Cc1c(C(=O)c2c[nH]n(C)c2=O)ccc(S(C)(=O)=O)c1C1=NOCC1 |  | 14.4 µM (active)
90 | O=C(Cl)c1ccc(C(=O)Cl)cc1 | inactive | 
91 | O=C1CCCCCCCCCCC1 |  | 8.96 µM (active)
92 | CCC(=O)C1CC(C(C)C)CC=C1C (stereo unspecified) |  | 4.33 µM (active)
93 | O=C(O)CCC(=O)O | inactive | 

Row | Structure (SMILES) | outcome | AC50
94 | CCCCCCCCCC(C)=O | inactive | 
95 | CCCCC(CC)COC(=O)/C=C/c1ccc(OC)cc1 (stereo unspecified) |  | 39.4 µM (active)
96 | CCCC/C=C/C=C\C=O |  | 2.79 µM (active)
97 | CC(CC=O)CC(C)(C)C (stereo unspecified) |  | 8.08 µM (active)
98 | OCCCc1ccccc1 | inactive | 
99 | Nc1cccc(N)n1 | inactive | 
100 | C=C(C)C(=O)OCC(O)COc1ccc(C(C)(C)c2ccc(OCC(O)COC(=O)C(=C)C)cc2)cc1 (stereo unspecified) |  | 2.17 µM (active)
101 | CCCCOC(=O)CCC(C)=O | inactive | 
102 | O=C(OCCc1ccccc1)c1ccccc1 | inactive | 
103 | Oc1ccc(-c2ccccc2)c(Cl)c1 | inactive | 
104 | CC(C)C(=O)OCCOc1ccccc1 |  | 4.56 µM (active)
105 | O=C(O)CC(C(=O)O)S(=O)(=O)O (stereo unspecified) | inactive | 
106 | CC=C(C)C(C)=O |  | 8.49 µM (active)
107 | CC1C(C)(C)C2=C(C(=O)CCC2)C1(C)C (stereo unspecified) |  | 6.01 µM (active)
108 | CCCCC(C=O)CC (stereo unspecified) | inactive | 
109 | COC(=O)c1ccc(C(=O)OC)c(C(=O)OC)c1 | inactive | 
110 | CC1=CC(C)C(C=O)CC1 (stereo unspecified) |  | 27.7 µM (active)
111 | COc1cc(C)ccc1O | inactive | 
